DT40 TDP1 no CPT: qHTS for Inhibitors of human tyrosyl-DNA phosphodiesterase 1 (TDP1): qHTS in cells in absence of CPT; DT40 Tdp1-/- hTDP1 cells, no CPT, ATP luminescence, 48 h; Potency, µM (doses to about 46.2 µM), for the others: at the highest dose activity change, negative = growth inhibition, usual class: inhibitors; hit rate 15% among 420,000; AID 686978, 2013; also: potency is read from the fitted curve at half-maximal effect; nearly all actives have a fitted effect of over 55% in size
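Stably hTDP1-transfected Tdp1-null chicken DT40 cells were treated with library compounds minus camptothecin and grown for at least 48 hr at 37 °C, after which cellular ATP was quantified by luminescence.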
Gal4-VP16 FLuc: counter-screen for ROR gamma inhibitors: Gal4-VP16 reporter. Drosophila S2 Gal4-VP16 UAS-luciferase, luminescence, 20 h. Potency, µM (series often up to 53.6 µM), for inactives: at the top dose activity, negative = inhibition, most hits filed as inhibitors. hit rate 3.5% among 310,000. AID 2546;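 also: Gal4-VP16 expression switched on by copper sulfate through the metallothionein promoter; potency is read from the fitted curve at half-maximal effect; nearly all actives have a fitted effect of over 50% in size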
RORg inh: ROR gamma (mouse) transcription inhibition; Potency, µM (doses to about 53.6 µM), for inactives: at the top dose activity change, negative = inhibition, usual class: inhibitors; Drosophila S2 Gal4-RORgamma UAS-luciferase reporter, 20 h; P51450; hit rate 5.4% among 310,000; also: potency is read from the fitted curve at half-maximal effect; nearly all actives have a fitted effect of over 60% in size
Target sequence (P51450 whole entry, looked up, the tested form may be a part): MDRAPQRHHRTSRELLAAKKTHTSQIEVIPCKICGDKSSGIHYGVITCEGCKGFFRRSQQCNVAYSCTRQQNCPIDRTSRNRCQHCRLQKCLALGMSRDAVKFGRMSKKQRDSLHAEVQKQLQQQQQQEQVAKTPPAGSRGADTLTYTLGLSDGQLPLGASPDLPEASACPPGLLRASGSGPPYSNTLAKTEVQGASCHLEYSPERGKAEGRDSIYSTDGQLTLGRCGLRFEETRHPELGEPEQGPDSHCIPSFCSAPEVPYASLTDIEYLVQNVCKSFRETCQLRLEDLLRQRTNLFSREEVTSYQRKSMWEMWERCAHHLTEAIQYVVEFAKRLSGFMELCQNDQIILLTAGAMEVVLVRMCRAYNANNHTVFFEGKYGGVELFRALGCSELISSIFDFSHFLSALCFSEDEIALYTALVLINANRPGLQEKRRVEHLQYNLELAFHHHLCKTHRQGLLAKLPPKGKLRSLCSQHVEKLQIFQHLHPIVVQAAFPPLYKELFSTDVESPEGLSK
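Drosophila S2 cells stably expressing Gal4-DBD/mouse RORγ fusion under metallothionein promoter plus UAS-luciferase; compound 1 h, then 700 uM CuSO4 induction for 20 h at ambient temperature; inhibition read as reduced luminescence.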
LDHA block: inhibitors of human lactate dehydrogenase A | hit rate 0.15% among 480,000 | purified LDHA, NADH/diaphorase-resazurin fluorescence; active compounds read low | activity change, % (values are at about 110 or 230 µM); in the data active = activity change below about -30%; inconclusive = mostly about -25% to -30%;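 also: plate controls were DMSO wells for no effect and wells without enzyme for full effect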
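Resorufin fluorescence (ex540/em590), read at 0 and 20 min after diaphorase/resazurin addition, reports the NADH left after a 5 min room-temperature reaction of 2 nM human LDH5 with 0.06 mM NADH and 0.2 mM pyruvate.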
TDP1 cell CPT: growth inhibition of DT40 Tdp1-/-;hTDP1 cells with camptothecin (screen for TDP1 inhibitors). chicken DT40 Tdp1-/-;hTDP1 cells + 20 nM CPT, ATP luminescence, 48 h. Potency, µM (series often up to 46.2 µM), inactives show at the top dose activity change, negative = growth inhibition, most hits filed as inhibitors. hit rate 12% among 420,000; also: potency is read from the fitted curve at half-maximal effect; nearly all actives have a fitted effect of over 55% in size
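Chicken DT40 Tdp1-/- cells stably complemented with human TDP1 were seeded at 400 cells/well in medium containing 20 nM camptothecin, exposed to pin-transferred compounds, and grown at 37 °C for at least 48 hr. Viability was read as ATP luminescence.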
IL-1B inflam inh: inhibitors of inflammasome signaling (IL-1 beta secretion). hit rate 4.7% among 360,000. activity change, % at 57.5 µM. THP-1 LPS/ATP IL-1B secretion, AlphaLISA, 16 h; active compounds read low. AID 743279; in the data active = activity change below about -50%; inconclusive = mostly about -30% to -49%
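Secreted IL-1B measured by AlphaLISA bead assay after 16 h compound exposure of THP-1 cells; compounds (final up to 57.5 uM) added 1 h before LPS (250 ng/mL) and ATP (1.25 mM) stimulation; lower signal means less secretion.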
Active calls of the source: *; u = inconclusive; x = no result shown; ! = a repeat was not active. In the library only some 18% were active in any assay of this set; here they are far more common. Unless noted, calls follow the shape of the dose curve; as a rule, active = well fitted curve in the direction sought with a large enough effect; inconclusive = small, poorly fitted or top-dose-only effect, or another doubt; inactive = no such curve, though single readings can be large; an effect the other way counts as inactive or inconclusive. Unless noted, % is scaled to controls: 0 for no effect and ±100 for the full control effect.

SMILES | DT40 TDP1 no CPT | Gal4-VP16 FLuc | RORg inh | LDHA block | TDP1 cell CPT | IL-1B inflam inh
COc1ccc(OC)c2[nH]c(C(=O)NCC(=O)Nc3ccc4c(c3)OCO4)cc12 | x | x | x | 1 | x | x
Cc1cccc(C)c1NC(=S)NC1CCCCC1 | u | 4.5µM* | 6.3µM* | -3 | u | 5
Cn1cccc1/C=N/n1c(-c2ccc(Cl)cc2Cl)n[nH]c1=S | u | u | 2.8µM* | -5 | -4% | 4
C[C@H]1CN([C@@H](C)CO)S(=O)(=O)c2ccc(/C=C/c3ccccc3)cc2O[C@H]1CN(C)C(=O)NC1CCCCC1 | 18µM* | x | x | 1 | u | -55*
CC(C)CCn1c(SCC(N)=O)nc2c1c(=O)[nH]c(=O)n2C | x | x | x | 3 | x | x
Cc1n[nH]c(C)c1CCOc1ccc(C(C)C)cc1 | u | u | u | -2 | u | 23
Cc1cccc(C)c1NC(=O)CN(C)C(=O)COC(=O)c1cccnc1Nc1ccccc1F | x | x | x | 6 | x | x
CCCCN(Cc1nc2ccccc2c(=O)[nH]1)C(=O)COc1ccc(F)cc1Cl | 15µM* | x | x | -2 | 18µM* | 17
CC(=O)c1cccc(NC(=O)C2CCN(c3nc4ccccc4nc3OC(C)C)CC2)c1 | x | x | x | 5 | x | x
CCOC(=O)C1C2C=CC(C3CC23)C1C(=O)OCc1ccccc1Cl (stereo not drawn) | x | x | x | -2 | x | x
Cc1c(C(=O)NCCn2ccc3ccccc32)cccc1[N+](=O)[O-] | u | 0% | u | 2 | -30% | -24
Oc1c(Cl)cc(CN2CCOCC2)c2cccnc12 | 1µM* | x | x | 9 | 0.65µM* | 95
CCN(CC)S(=O)(=O)c1ccc2c(c1)[nH]c(=S)n2CC | -28% | -23% | 6.3µM* | -8 | -11% | 0
Cc1ccc(-c2nnc3ccc(SCC(=O)N4CCc5ccccc54)nn23)cc1 | -9% | 7% | 3% | -1 | -18% | 27
CC(NC(=O)c1ccco1)C(=O)Nc1nc(-c2ccc3ccccc3c2)cs1 (stereo not drawn) | x | x | x | -1 | x | x
CCOc1ccc(-c2cc(CCCC(=O)NCc3ccco3)no2)cc1 | 21µM* | u | 0.11µM* | 2 | u | 18
Cc1ccc(Nc2c(-c3ccccc3O)nc3cnccn23)cc1 | u | u | u | 4 | u | u
CCCCCn1nc(C(=O)Nc2nc(-c3ccccn3)cs2)c2ccccc2c1=O | x | x | x | 7 | x | x
COc1cc(OC)cc(-c2c(-c3ccc(F)cc3)c3cc(-c4ccc(OC)nc4)ccc3n2C)c1 | 23µM* | x | x | 0 | u | 6
CC(C)Oc1ccc(-c2nc(NCc3ccco3)c3ccccc3n2)cc1 | x | x | x | 4 | x | x
COc1ccc(NC(=O)CNC(c2ccccc2)c2ccccc2)cc1Cl | u | 5% | 26% | -2 | u | -18
Cc1oc2cc(OCC(=O)N(C)C3CCS(=O)(=O)C3)ccc2c(=O)c1Oc1ccccc1 (stereo not drawn) | x | x | x | 3 | x | x
CNC(=O)c1ccccc1 | x | 2% | 8% | x | x | x
CCCn1c(CSc2nnc(C3CC3)n2-c2ccccc2)nc2cc(S(=O)(=O)N(C)C)ccc21 | x | x | x | 14 | x | x
COc1ccc(NC(=O)c2cc(-c3cc(Cl)ccc3OC)n[nH]2)c(OC)c1 | u | x | x | 4 | 23µM* | u
SMILES | DT40 TDP1 no CPT | Gal4-VP16 FLuc | RORg inh | LDHA block | TDP1 cell CPT | IL-1B inflam inh
CSc1ccc(Cl)c(C(=O)Nc2cc(F)ccc2C)c1 | x | x | x | 4 | x | x
O=C(CNC(c1ccccc1)c1ccccc1)Nc1ccccc1-c1ccccc1 | 18µM* | u | u | -1 | u | 16
Cc1nc2ccc(C(=O)N3c4ccccc4N=C(c4ccc5c(c4)OCO5)C3C(=O)NCc3ccccc3)cc2[nH]1 (stereo not drawn) | 1.6µM* | x | x | 0 | 2.1µM* | -2
NC1=NC[C@H](c2ccccc2)N1CCc1cccc(F)c1 | 13µM* | 3% | -13% | -4 | 16µM* | 0
COc1ccc(NC(=O)Cn2ncc3ccccc3c2=O)cc1 | x | x | x | -4 | x | x
O=C(CN1CCN(S(=O)(=O)c2ccc(F)cc2)CC1)Nc1ccc(Cl)c(C(F)(F)F)c1 | 9.2µM* | u | u | -1 | 18µM* | -60*
O=C(c1ccc(S(=O)(=O)c2ccccc2Cl)c([N+](=O)[O-])c1)N1CCCCCC1 | 18µM* | u | 14% | -11 | 21µM* | -73*
CC(=O)NC(C(=O)Nc1ccc(SC2CCCC2)cc1)C(C)C (stereo not drawn) | x | x | x | 5 | x | x
Cc1ccc(OCC(=O)NNC(=S)NC(=O)COc2ccccc2)cc1 | x | x | x | -11 | x | x
Cc1ccc(OCc2nc(-c3ccccn3)no2)c(Br)c1 | -18% | u | u | 14 | -28% | -7
COc1cc(-c2nc3oc4ccccc4c(=O)c3c(=O)n2Cc2ccco2)cc(OC)c1OC | 21µM* | -2% | -29% | -6 | 18µM* | u
COCCn1nnnc1C(C(C)C)N(Cc1ccccc1)Cc1cc2cc(OC)ccc2[nH]c1=O (stereo not drawn) | 16µM* | 1% | 19% | -2 | u | -56*
COC(=O)Nc1nc2c(s1)CCCC2 | -3% | 9% | u | 2 | 10% | -1
CSc1ccc(C2CC(=O)Nc3c2c(=O)[nH]c2ncnn32)cc1 (stereo not drawn) | x | x | x | -1 | x | x
C=CCn1c(SCc2ccc3c(c2)OCO3)nc2scc(-c3ccco3)c2c1=O | -20% | 3% | 5% | -5 | -11% | 0
COC(=O)c1cccc(C23CC4(C2)[C@H](CN(Cc2cccnc2)[C@@H]4c2ccccc2)C3c2ccc(Cl)nc2)c1 (stereo partly drawn) | u | -4% | 0% | 1 | u | 32
O=S(=O)(Nc1cc(Sc2cccc3cccnc23)c(O)c2ccccc12)c1ccc(F)cc1 | 0.92µM* | 2.5µM* | 1.3µM* | 27 | 0.58µM* | -98*
CC1CCCCN1Cc1c(O)ccc2c(=O)c(-c3ccc(Br)cc3)coc12 (stereo not drawn) | -11% | 15% | 5% | -5 | u | u
CN(C)c1ccc(/C=C/c2c(Cl)cnc3ccccc23)cc1 | 11µM* | x | x | x | 11µM* | x
CCOC(=O)N1CCC(NC(=O)c2ccc3c(c2)N(Cc2ccccc2)CCS3)CC1 | 15µM* | -7% | 19% | -4 | 18µM* | 32
Cc1cc(N2CCCC2=O)ccc1S(=O)(=O)NCCOc1ccccc1 | 15µM* | u | -43% | -2 | 18µM* | 20
C#CCn1cc[n+](CC(=O)N(C)C)c1 | -8% | 0% | 0% | 3 | -12% | -13
CN(C)c1nc(N(C)C)nc(N(C#N)CN2C(=O)c3ccccc3S2(=O)=O)n1 | -5% | 3% | -2% | -7 | 2% | 10
COc1ccc(CNC(=O)[C@@H]2CC=C[C@@H]3CCN(Cc4ccc(Cl)c(Cl)c4)C(=O)[C@@H]32)cc1 | 11µM* | x | x | -2 | 23µM* | 0
O=c1cc(CN2CCN(c3ccc(F)cc3)CC2)c2cc(O)ccc2o1 | x | x | x | 16 | x | x
COc1ccc(Nc2nc(C(=O)NCc3ccco3)cs2)cc1 | u | -8% | u | 2 | 23µM* | -4
COc1ccc(/C=N/NC(=O)c2cccc([N+](=O)[O-])c2)c2ccccc12 | u | u | u | -7 | u | 37
COc1ccc(NS(=O)(=O)c2cccc(NC(=O)NC3CCCCC3)c2)cc1 | 23µM* | -8% | u | -3 | u | -69*
